Measurements from PubChem BioAssay AID1159580 (chemical genetic matrix, 2015).
Hit rate of the full screen: of about 5,500 compounds, about 2,000 (36%) were called active. About 18% were inconclusive and are not listed. Rule as the data show it: active = normalized growth mostly below about 0.91 (no sharp cut-off); inconclusive = no clear call, values can overlap the other calls; inactive = mostly above about 0.92. The list shows a part of the results.

Experiment: chemical genetic growth profiling, strain panel (AID 1159580);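 also: tested at 20 µM; growth read once vehicle control cultures reached saturation at 30 °C; 1 = growth at the plate median or of vehicle wells; lower values mean less growth of the strain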
Settings: growth OD
[1] = S. cerevisiae deletion strains, locus YHR030C, strain SLT2, active compounds read low
[2] = S. cerevisiae deletion strains, locus YAL013W, strain DEP1, active compounds read low
[3] = S. cerevisiae deletion strains, locus YBR229C, strain ROT2, active compounds read low
[4] = S. cerevisiae deletion strains, locus YCL061C, strain MRC1, active compounds read low
[5] = S. cerevisiae deletion strains, locus YDL101C, strain DUN1, active compounds read low
[6] = S. cerevisiae deletion strains, locus YDR150W, strain NUM1, active compounds read low
[7] = S. cerevisiae deletion strains, locus YEL061C, strain CIN8, active compounds read low
[8] = S. cerevisiae deletion strains, locus YGR078C, strain PAC10, active compounds read low
[9] = S. cerevisiae deletion strains, locus YHR087W, strain rtc3, active compounds read low
[10] = S. cerevisiae deletion strains, locus YJR043C, strain POL32, active compounds read low
[11] = S. cerevisiae deletion strains, locus YJR075W, strain HOC1, active compounds read low
[12] = S. cerevisiae deletion strains, locus YKL190W, strain CNB1, active compounds read low
[13] = S. cerevisiae deletion strains, locus YLR039C, strain RIC1, active compounds read low
[14] = S. cerevisiae deletion strains, locus YLR058C, strain SHM2 (second series), active compounds read low
[15] = S. cerevisiae deletion strains, locus YLR085C, strain ARP6, active compounds read low
[16] = S. cerevisiae deletion strains, locus YLR262C, strain YPT6, active compounds read low
[17] = S. cerevisiae deletion strains, locus YML094W, strain GIM5, active compounds read low
[18] = S. cerevisiae deletion strains, locus YMR219W, strain ESC1, active compounds read low
[19] = S. cerevisiae deletion strains, locus YMR263W, strain SAP30, active compounds read low
[20] = S. cerevisiae deletion strains, locus YNL153C, strain GIM3, active compounds read low
[21] = S. cerevisiae deletion strains, locus YNL298W, strain CLA4 (second series), active compounds read low
[22] = S. cerevisiae deletion strains, locus YNL322C, strain KRE1, active compounds read low
[23] = S. cerevisiae deletion strains, locus YNR030W, strain Alg12, active compounds read low
[24] = S. cerevisiae deletion strains, locus YPL055C, strain LGE1, active compounds read low
[25] = S. cerevisiae deletion strains, locus YPL241C, strain CIN2, active compounds read low
[26] = S. cerevisiae deletion strains, locus YPR135W, strain CTF4, active compounds read low
[27] = S. cerevisiae deletion strains, locus YMR307W, strain GAS1, active compounds read low
[28] = S. cerevisiae deletion strains, locus YAL040C, strain CLN3, active compounds read low
[29] = S. cerevisiae deletion strains, locus YCL061C, strain MRC1 (second series), active compounds read low
[30] = S. cerevisiae deletion strains, locus YDR363W, strain ESC2, active compounds read low
[31] = S. cerevisiae deletion strains, locus YER002W, strain NOP16, active compounds read low
[32] = S. cerevisiae deletion strains, locus YNL128W, strain TEP1, active compounds read low
[33] = S. cerevisiae deletion strains, locus YNL175C, strain NOP13, active compounds read low
[34] = S. cerevisiae deletion strains, locus YNL197C, strain WHI3, active compounds read low
[35] = S. cerevisiae deletion strains, locus YNL224C, strain SQS1, active compounds read low
[36] = S. cerevisiae deletion strains, locus YOR083W, strain WHI5 (second series), active compounds read low

Measured: normalized growth

c1cncc(C2=NCCC2)c1
inactive: [1] 1.02 | S. cerevisiae deletion strains, locus YHR079C, strain IRE1, active compounds read low 1.01 | S. cerevisiae deletion strains, locus YJL095W, strain BCK1, active compounds read low 1.02 | S. cerevisiae deletion strains, locus YJR066W, strain TOR1, active compounds read low 0.938 | S. cerevisiae deletion strains, locus YLR113W, strain HOG1, active compounds read low 0.905 | S. cerevisiae deletion strains, locus YNL183C, strain NPR1, active compounds read low 0.952 | S. cerevisiae deletion strains, locus YOR231W, strain MKK1, active compounds read low 1.01 | S. cerevisiae deletion strains, locus YPL256C, strain CLN2, active compounds read low 0.99

c1ccc(-c2csc(-c3cccnc3)n2)cc1
active: [2] 0.872 | [3] 0.886 | [4] 0.853 | [7] 0.793 | [8] 0.9 | [1] 0.132 | [11] 0.855 | [12] 0.853 | [13] 0.557 | [14] 0.908 | [15] 0.275 | [16] 0.432 | [17] 0.772 | [18] 0.892 | [19] 0.873 | [20] 0.887 | [21] 0.74 | [22] 0.94 | [23] 0.857 | [24] 0.717 | [25] 0.855 | [26] 0.377
inactive: [5] 0.912 | S. cerevisiae deletion strains, locus YDL134C, strain PPH21, active compounds read low 0.954 | [6] 0.946 | [9] 0.938 | [10] 0.935 | S. cerevisiae strains, strain wild type, active compounds read low 0.949

c1ccc(-c2ccc(-c3csc(-c4cccnc4)n3)cc2)cc1
inactive: [2] 1.01 | [3] 1.02 | [4] 0.951 | [5] 0.972 | [6] 1 | [7] 1.01 | [8] 0.997 | [1] 1.04 | [9] 1.01 | S. cerevisiae deletion strains, locus YJL187C, strain SWE1, active compounds read low 0.979 | [10] 0.975 | [11] 1.03 | [12] 1.02 | [13] 1.01 | [14] 1.02 | [15] 0.991 | [16] 1.09 | [17] 1 | [18] 1.02 | [19] 0.992 | [27] 0.896 | [20] 0.956 | [21] 1.04 | [22] 1.03 | [23] 1.01 | S. cerevisiae deletion strains, locus YOL006C, strain TOP1, active compounds read low 1.08 | [24] 0.944 | [25] 0.979 | [26] 1.08

CNc1ccc2oc(C[C@H]3O[C@@]4(CC[C@H]3C)O[C@H]([C@H](C)C(=O)c3ccc[nH]3)[C@H](C)C[C@H]4C)nc2c1C(=O)O
inactive: [2] 0.976 | [28] 0.929 | [29] 0.951 | [30] 0.928 | [31] 0.997 | [32] 0.98 | [35] 0.924 | [36] 0.906
active: [33] 0.907 | [34] 0.853

CCCCCC(O)c1cccc(OCc2ccc3ccccc3n2)c1 (stereo unspecified)
inactive: [2] 0.958 | [28] 0.958 | [29] 0.984 | [6] 1 | [30] 0.976 | [31] 1.01 | [8] 0.982 | S. cerevisiae deletion strains, locus YGR229C, strain SMI1, active compounds read low 0.942 | [27] 0.996 | [32] 1 | [33] 0.995 | [34] 0.995 | [35] 0.99 | [22] 0.972 | [36] 0.873 | [24] 0.973
